Test results from PubChem BioAssay.
Activity calls are given as the source filed them. Unless noted, how the calls were made is not given here.

How the values were obtained:
[1] = resazurin metabolic signal in HepG2 cells – cell-based, resazurin fluorescence, 24 h, PK04 Diversity Set, profiling panel (AID 1172); conditions: HepG2 viability, higher = more signal; further: test concentration not given here
[2] = budding yeast growth changes without added modifier – OD600, strain BY4716, 24 h, basal condition, primary screen (AID 1173); conditions: S. cerevisiae BY4716 growth, OD600, 24 h; higher = more signal, called active from +8 up or from −8 down
[3] = viability profiling in MM1S myeloma cells – cell-based, resazurin fluorescence, basal, 24 h, PK04 Diversity Set, profiling panel (AID 1174); conditions: higher = more signal, called active from +8 up or from −8 down;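 further: MM1S multiple myeloma cell line; test concentration not given here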
[4] = target: Dihydroorotate dehydrogenase (quinone), mitochondrial (Plasmodium falciparum (isolate 3D7)) (UniProt Q08210); test: inhibition of P. falciparum DHODH – biochemical, C-terminal His tag, absorbance 600 nm, primary screen (AID 1175); conditions: PfDHODH enzyme, DCIP absorbance 600 nm; higher = more signal, called active from +8 up or from −8 down;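 further: recombinant parasite enzyme with a five histidine tag at its C terminus; test concentration not given here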
[5] = inhibition of PAO1 biofilm formation – strain PAO1, LB-PBS medium, absorbance 600 nm, primary screen (AID 1176); further: test concentration not given here; conditions: P. aeruginosa PAO1 growth/biofilm, A600, 12 h; higher = more signal
[6] = growth modulation of vineyard yeast isolate – strain RM11-1a, OD600, basal, 24 h, primary screen (AID 1177);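 further: cultures grown under basal conditions with no added stressor; test concentration not given here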; conditions: S. cerevisiae RM11-1a growth, OD600, 24 h; higher = more signal, called active from +8 up or from −8 down
[7] = growth of efflux-deficient E. coli DRC39 – strain DRC39, OD650, 24 h, E. coli filamentation inducers, primary screen (AID 1178);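 further: growth measured as culture turbidity by optical density at 650 nm; test concentration not given here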; conditions: E. coli DRC39 acrAB, higher = more signal, called active from +8 up or from −8 down
[8] = growth of efflux-deficient E. coli DRC39 – strain DRC39, OD650, 48 h, E. coli filamentation inducers, primary screen (AID 1179);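 further: screen aims at cell division blockers that make cells filament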; conditions: E. coli DRC39 delta-acrAB growth, higher = more signal, called active from +8 up or from −8 down
[9] = viability profiling in RPMI8226 myeloma cells – cell-based, resazurin fluorescence, basal, 24 h, PK04 Diversity Set, profiling panel (AID 1180); conditions: higher = more signal;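 further: RPMI8826 multiple myeloma cell line at 5000 cells per well; test concentration not given here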
[10] = target: E3 ubiquitin-protein ligase XIAP (Homo sapiens) (UniProt P98170); test: small molecules binding XIAP protein – biophysical, small-molecule microarray, fluorescence 635 nm, primary screen (AID 1181); conditions: higher = more signal;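 further: score merges 667 nm emission and signal to noise over triplicate slides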
E3 ubiquitin-protein ligase XIAP (Homo sapiens), sequence (P98170 whole entry, looked up): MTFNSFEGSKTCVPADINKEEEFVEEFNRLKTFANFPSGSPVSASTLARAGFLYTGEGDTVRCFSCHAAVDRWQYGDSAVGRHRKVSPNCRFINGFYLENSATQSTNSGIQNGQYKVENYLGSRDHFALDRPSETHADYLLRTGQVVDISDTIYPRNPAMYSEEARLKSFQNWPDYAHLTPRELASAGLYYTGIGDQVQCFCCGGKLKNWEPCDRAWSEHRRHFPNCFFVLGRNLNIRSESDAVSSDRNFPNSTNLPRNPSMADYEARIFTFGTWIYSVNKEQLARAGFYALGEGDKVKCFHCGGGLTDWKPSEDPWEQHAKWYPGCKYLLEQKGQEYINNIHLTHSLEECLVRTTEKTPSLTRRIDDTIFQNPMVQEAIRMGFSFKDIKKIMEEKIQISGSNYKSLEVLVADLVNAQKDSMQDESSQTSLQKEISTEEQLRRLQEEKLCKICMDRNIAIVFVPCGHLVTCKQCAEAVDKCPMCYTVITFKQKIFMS

Dihydroorotate dehydrogenase (quinone), mitochondrial (Plasmodium falciparum (isolate 3D7)), sequence (Q08210 whole entry, looked up): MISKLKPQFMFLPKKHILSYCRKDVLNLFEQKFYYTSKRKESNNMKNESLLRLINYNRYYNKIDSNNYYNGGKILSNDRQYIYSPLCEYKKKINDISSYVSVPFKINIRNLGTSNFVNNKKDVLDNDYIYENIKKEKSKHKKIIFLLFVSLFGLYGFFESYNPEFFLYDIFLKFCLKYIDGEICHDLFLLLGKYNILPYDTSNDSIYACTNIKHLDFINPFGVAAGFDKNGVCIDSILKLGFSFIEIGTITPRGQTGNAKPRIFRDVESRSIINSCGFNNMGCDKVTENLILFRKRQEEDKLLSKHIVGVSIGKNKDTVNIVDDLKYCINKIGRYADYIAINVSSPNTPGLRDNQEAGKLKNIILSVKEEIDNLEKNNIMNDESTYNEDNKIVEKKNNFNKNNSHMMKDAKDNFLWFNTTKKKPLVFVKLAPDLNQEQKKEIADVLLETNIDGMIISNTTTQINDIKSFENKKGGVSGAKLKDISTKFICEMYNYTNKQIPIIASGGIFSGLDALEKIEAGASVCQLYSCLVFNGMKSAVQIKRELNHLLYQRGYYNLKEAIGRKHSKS

Row | Compound | z-score [1] | z-score [2] | z-score [3] | composite z-score [4] | z-score [5] | z-score [6] | z-score [7] | z-score [8] | z-score [9] | composite z-score [10]
1 | COCCOC(=O)N1C(=O)[C@@]2(c3cc(C#CC4(O)CCCCCC4)ccc31)[C@H](C(=O)N1CCN(c3ncccn3)CC1)[C@H]1C(=O)O[C@H](c3ccccc3)[C@H](c3ccccc3)N1[C@@H]2c1ccc(OCCO)cc1 | -0.324 | 1.44 (inactive) | 0.712 (inactive) | -0.0915 (inactive) | 2.53 (inactive) | 2.98 (inactive) | -0.446 (inactive) | 0.293 (inactive) | 0.928 | -0.0749
2 | COC(=O)C1=C(C)[C@@H](O)[C@@H](C)[C@H](c2c(OC)c(OC)c(C)c(OC)c2OC)O1 | -0.359 | -0.195 (inactive) | -0.46 (inactive) | -0.218 (inactive) | 0.368 (inactive) | 0.0467 (inactive) | 0.0595 (inactive) | -0.0569 (inactive) | -0.529 | 0.0101
3 | Cc1cc2c(nc1C)CCCN2CC(O)CN1CCN(C)CC1 (stereo not given) | -0.406 | -0.428 (inactive) | -0.709 (inactive) | -1.14 (inactive) | 1.02 (inactive) | -0.185 (inactive) | -0.233 (inactive) | -0.125 (inactive) | -0.0252 | 1.64
4 | Cc1ccc(S[C@]2(C(=O)NCC(F)(F)F)CC(=O)N(Cc3ccccc3Cl)[C@@H]2c2ccc(CO)cc2I)cc1 | 0.305 | -3.36 (inactive) | -3.29 (inactive) | -0.148 (inactive) | 0.0214 (inactive) | -0.54 (inactive) | 0.357 (inactive) | 0.465 (inactive) | -2.02 | 0.0256
5 | CC(=O)OC[C@H]1O[C@@H](ON=C(C)CCN2CCc3nc(-c4ccccc4)c(-c4ccccc4)cc3C2)[C@H](OC(C)=O)[C@@H](OC(C)=O)[C@@H]1OC(C)=O | -0.182 | -0.909 (inactive) | -0.653 (inactive) | -0.24 (inactive) | 0.0039 (inactive) | -0.127 (inactive) | -1.11 (inactive) | -2.14 (inactive) | -0.323 | 0.0819
6 | O[C@@H](Cc1ccccc1)[C@H]1C2C=CCCC(c3ccccc3)=C2CN1Cc1cccc(Cl)c1 (stereo not given in full) | 0.689 | -3.75 (inactive) | -0.146 (inactive) | 0.426 (inactive) | 1.56 (inactive) | -0.53 (inactive) | 3.04 (inactive) | 1.85 (inactive) | -0.0337 | 0.25
7 | O=C1C2C=CC(C(O)c3ccc([N+](=O)[O-])cc3)N(Nc3ccc([N+](=O)[O-])cc3)C2C(=O)N1c1ccccc1 (stereo not given) | -0.686 | 1.61 (inactive) | -0.858 (inactive) | 1.2 (inactive) | 1.64 (inactive) | 1.44 (inactive) | -1.3 (inactive) | -1.09 (inactive) | -0.823 | 0.23
8 | CC(C)[C@@H](OCc1ccccc1)[C@H](C)C=NO[C@H](C)c1cn([C@H](CO)Cc2ccccc2)nn1 | -1.01 | -3.51 (inactive) | -2.02 (inactive) | -0.926 (inactive) | -0.324 (inactive) | -2.3 (inactive) | -0.0325 (inactive) | -0.0205 (inactive) | -1.67 | -0.0287
9 | C=CCOC(=O)[C@H]1[C@@H]2C(=O)O[C@@H](c3ccccc3)[C@@H](c3ccccc3)N2[C@@H](c2ccc(OCCOC(=O)[C@H]3C[C@H]4C(=O)N5CCC[C@H]5C(=O)N4[C@H]3c3cccc(OCCO)c3)cc2)[C@]12C(=O)Nc1ccc(I)cc12 | 0.187 | 0.0932 (inactive) | -0.376 (inactive) | -15.3 (active) | -0.102 (inactive) | -0.442 (inactive) | -0.277 (inactive) | -0.553 (inactive) | 0.0614 | 0.724
10 | CCCCC(=C=CC[C@H](O)c1ccccc1OCCO)C[C@H](O)COCc1ccccc1 | -0.325 | -1.18 (inactive) | -0.505 (inactive) | -2.89 (inactive) | 0.637 (inactive) | -0.0076 (inactive) | 0.156 (inactive) | 0.0347 (inactive) | -0.276 | -0.0062
11 | C=C(/C(=C/C[C@H](OC(C)=O)c1ccc(OCCO)cc1)c1cnc2ccccc2c1)C(C)C | 1.93 | -1.34 (inactive) | -0.97 (inactive) | -5.53 (inactive) | -0.092 (inactive) | -0.705 (inactive) | 0.263 (inactive) | -0.511 (inactive) | -0.853 | 0.102
12 | COC(=O)[C@@]1(Cc2ccc(OC)cc2)[C@H]2c3cc(C(=O)N4CCCC4)n(Cc4cc(F)c(F)c(F)c4)c3C[C@H]2CN1C(=O)c1ccccc1 | 0.0559 | 1.35 (inactive) | -2.23 (inactive) | 0.13 (inactive) | 1.03 (inactive) | 0.0628 (inactive) | -0.824 (inactive) | -0.254 (inactive) | -3.1 | 0.25
13 | O=C1[C@H]2[C@H]3[C@H](O)[C@H](O)CC(=NO[C@@H]4O[C@H](CO)[C@@H](O)[C@H](O)[C@H]4O)[C@@H]3CC[C@H]2C(=O)N1Cc1ccc2c(c1)OCO2 | -0.191 | -0.387 (inactive) | 0.0622 (inactive) | 0.0922 (inactive) | -0.389 (inactive) | -0.558 (inactive) | -0.494 (inactive) | -0.136 (inactive) | 0.36 | -0.0552
14 | Cn1c(=O)n2n(c1=O)[C@H]1[C@H](O)[C@@H]3O[C@@H]3C(=NOC[C@@H](O)COCc3ccco3)[C@H]1CC2 | -0.31 | -0.419 (inactive) | -0.877 (inactive) | 0.0599 (inactive) | 0.823 (inactive) | -0.17 (inactive) | -0.157 (inactive) | 0.317 (inactive) | -0.378 | -0.0382
15 | [N-]=[N+]=Nc1ccccc1C[C@@]1(C(N)=O)N=C(c2ccc(OCCCO)cc2)O[C@@H]1c1ccccc1 | -0.501 | -1.86 (inactive) | -0.6 (inactive) | -0.684 (inactive) | 0.218 (inactive) | -0.364 (inactive) | 0.289 (inactive) | -1.01 (inactive) | -0.652 | -0.0344
16 | CC(C)[C@@H](OCc1ccccc1)[C@H](C)C=NOC[C@@H](C)[C@H](OCc1ccccc1)C(C)C | -0.914 | 0.425 (inactive) | -0.908 (inactive) | -0.213 (inactive) | -0.324 (inactive) | -0.089 (inactive) | 0.705 (inactive) | 1.09 (inactive) | -1.11 | -0.345
17 | CC(C)[Si]1(C(C)C)O[C@@H](c2ccccc2)c2cc(C3CC3)nc(-c3ccccc3)c21 | 0.972 | 0.0055 (inactive) | 0.656 (inactive) | 0.45 (inactive) | 0.632 (inactive) | -0.403 (inactive) | -0.281 (inactive) | -0.785 (inactive) | 0.21 | 0.0785
18 | O=C1C[C@@H](O)[C@@H](O)[C@@H]2[C@@H]3C(=O)N(c4cccc(Oc5ccccc5)c4)C(=O)[C@@H]3CC[C@@H]12 | -0.165 | -0.208 (inactive) | 0.207 (inactive) | -0.453 (inactive) | -0.708 (inactive) | -0.25 (inactive) | -0.65 (inactive) | -0.644 (inactive) | -0.0298 | -0.102
19 | CCN1C(=O)[C@H]2[C@H]3[C@H](O)[C@H](O)CC(=NOCc4ccccc4)[C@@H]3CC[C@H]2C1=O | -0.113 | -1.73 (inactive) | -2.61 (inactive) | -2.05 (inactive) | 0.659 (inactive) | -2.27 (inactive) | -0.717 (inactive) | -0.353 (inactive) | -1.89 | -0.0302
20 | COC(=O)CC=C[C@@H](C)[C@@H](C=NO[C@@H](C)c1cc(-c2c(C)cc(C)cc2C)no1)OC | -0.295 | -0.408 (inactive) | -0.656 (inactive) | -2.58 (inactive) | -0.728 (inactive) | -0.357 (inactive) | -0.716 (inactive) | -2.26 (inactive) | 0.197 | -0.124
21 | COc1ccc(O[C@H]2C=C[C@@H](c3ccccc3)O[C@@H]2COC(=O)CCC(C)=NOCC[C@@H]2C=C[C@H](OC(C)=O)[C@@H](COC(C)=O)O2)cc1 | 0.453 | 1.51 (inactive) | 0.595 (inactive) | -0.64 (inactive) | -0.455 (inactive) | 0.893 (inactive) | 0.265 (inactive) | -0.0862 (inactive) | 0.485 | 0.388
22 | CS(=O)(=O)CCOC(=O)C1=CC(CCCO)=CC(c2cccs2)N(Cc2cccc(OC(F)(F)F)c2)C=C1C(=O)OCCS(C)(=O)=O (stereo not given) | -0.746 | -3.44 (inactive) | -1.21 (inactive) | -0.407 (inactive) | 1.52 (inactive) | 0.0788 (inactive) | 0.596 (inactive) | -0.0926 (inactive) | -0.96 | -0.268
23 | O=C(NN=C1C[C@@H](O)[C@@H](O)[C@@H]2[C@@H]3C(=O)N(c4cccc(Oc5ccccc5)c4)C(=O)[C@@H]3CC[C@H]12)OCc1ccccc1 | 0.615 | -0.841 (inactive) | -0.0525 (inactive) | 0.294 (inactive) | -0.708 (inactive) | -0.474 (inactive) | 0.578 (inactive) | 0.514 (inactive) | 0.49 | -0.141
24 | O=C1[C@H]2[C@H]3[C@H](O)[C@H](O)CC(=NOCc4ccccc4)[C@H]3CC[C@H]2C(=O)N1C[C@@H]1CCCO1 | 0.648 | 0.243 (inactive) | 0.18 (inactive) | -0.279 (inactive) | 0.696 (inactive) | -0.485 (inactive) | -0.359 (inactive) | -0.103 (inactive) | -0.323 | -0.0773
25 | O=C1[C@H]2[C@H]3[C@H](O)[C@H](O)CC(=NOC[C@@H](O)COCc4ccco4)[C@@H]3CC[C@H]2C(=O)N1c1ccc(F)cc1F | 0.883 | -0.374 (inactive) | 0.995 (inactive) | -0.564 (inactive) | -1.45 (inactive) | -0.247 (inactive) | 0.0718 (inactive) | 0.264 (inactive) | 1.15 | -0.37
26 | CCN1C(=O)[C@H]2[C@H]3[C@H](O)[C@H](O)CC(=NOCC=C(C)CCC=C(C)C)[C@H]3CC[C@H]2C1=O | -0.337 | -0.327 (inactive) | -0.944 (inactive) | -0.962 (inactive) | 0.164 (inactive) | -0.414 (inactive) | 0.445 (inactive) | 0.314 (inactive) | -1.23 | -0.0988
